Screening results deposited in PubChem BioAssay by Johns Hopkins Ion Channel Center.
KCNQ2 block: blocks the rat KCNQ2 potassium channel. CHO-K1 KCNQ2, FluxOR thallium flux, 20 min; hits give low values. O88943. 1.1% of 310,000 active. B-score at 10 µM;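 active means fluorescence ratio B-score at most minus 3 library SDs, with starting brightness B-score within 2 library SDs, cut at about -5.5 in these data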
Target sequence (O88943 whole entry, looked up): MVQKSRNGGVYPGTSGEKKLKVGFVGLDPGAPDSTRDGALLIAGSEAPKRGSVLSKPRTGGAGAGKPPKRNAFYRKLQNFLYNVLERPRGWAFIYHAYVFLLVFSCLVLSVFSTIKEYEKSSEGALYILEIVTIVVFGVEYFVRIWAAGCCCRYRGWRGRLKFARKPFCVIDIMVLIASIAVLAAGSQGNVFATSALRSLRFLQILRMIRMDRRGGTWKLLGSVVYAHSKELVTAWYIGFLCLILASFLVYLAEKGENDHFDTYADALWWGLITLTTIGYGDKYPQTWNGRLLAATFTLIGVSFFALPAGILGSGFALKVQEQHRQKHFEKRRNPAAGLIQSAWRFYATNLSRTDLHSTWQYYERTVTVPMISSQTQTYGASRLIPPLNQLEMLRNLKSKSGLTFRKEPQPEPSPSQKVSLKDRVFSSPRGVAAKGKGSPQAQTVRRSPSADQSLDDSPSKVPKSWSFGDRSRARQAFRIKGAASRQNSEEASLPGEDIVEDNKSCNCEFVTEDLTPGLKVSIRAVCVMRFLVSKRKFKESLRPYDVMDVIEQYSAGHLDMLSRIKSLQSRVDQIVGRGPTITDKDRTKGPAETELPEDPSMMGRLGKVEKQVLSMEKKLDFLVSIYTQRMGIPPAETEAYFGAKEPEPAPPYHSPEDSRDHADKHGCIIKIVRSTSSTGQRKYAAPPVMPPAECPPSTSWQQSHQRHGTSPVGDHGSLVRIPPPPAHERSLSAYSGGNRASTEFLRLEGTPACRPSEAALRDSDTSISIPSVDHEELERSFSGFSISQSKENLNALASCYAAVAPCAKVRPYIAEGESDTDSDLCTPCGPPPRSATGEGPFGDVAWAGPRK
KCNQ2 enhance: KCNQ2 (rat) channel potentiation; 0.54% of 310,000 active; CHO-K1 KCNQ2, FluxOR thallium flux fluorescence; hits give high values; O88943; B-score at 10 µM;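 active means fluorescence ratio B-score at least 3 SD of library B-scores, with initial fluorescence B-score within 3 of them, cut at about 5.3 in these data; same plate scores as AID 2156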;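 further: B-score of peak minus minimum over baseline fluorescence ratio after K+ and Tl+ stimulus; positive B-score means potentiation of KCNQ2 with more thallium influx and brighter signal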
Large screens that a line does not name were inactive. The list is not random: actives were taken first. Their share in the collection is about 1.6%.

COc1ccc2cc(C#N)c(SCC(=O)NNC(=O)Cc3ccccc3)nc2c1	KCNQ2 block -6.2
CN(C)S(=O)(=O)c1cccc(C(=O)Nc2ccccc2Cl)c1	none
Cc1nc(N)sc1-c1csc(Nc2ccccn2)n1	KCNQ2 enhance 6.8
CC1CCCCC1NC(=O)c1cccc(NC2=NC3CS(=O)(=O)CC3S2)c1 (stereo not drawn)	none (no result: KCNQ2 enhance)
C=CCn1c(SCC(C)=O)nc2scc(-c3ccco3)c2c1=O	none (no result: KCNQ2 enhance)
CCC(CNC(=O)c1c(C)nn(-c2ccccc2)c1Cl)c1ccccc1 (stereo not drawn)	none (no result: KCNQ2 enhance)
COc1cccc(CN2CC(C(=O)N(C)Cc3ccnc4ccccc34)CCC2=O)c1 (stereo not drawn)	none (no result: KCNQ2 enhance)
Cc1ccc(CNC(=O)CNS(=O)(=O)c2ccc3c(c2)C(C)(C)C(=O)N3C)cc1	none (no result: KCNQ2 enhance)
COC(=O)C1=C(C)N(CCc2ccccc2)C(=O)/C1=C\c1ccco1	KCNQ2 block -5.87
COc1cc(C(=O)NNC(=S)Nc2ccc(S(N)(=O)=O)cc2)cc(OC)c1OC	KCNQ2 block -6.1
CCCCSc1nc(C)cc(SCC(=O)N/N=C/c2cccc(OC)c2O)n1	KCNQ2 enhance 6.35
CN(CC(=O)Nc1ccc(F)cc1)C(=O)COC(=O)COc1ccc(C#N)cc1	none
CSc1ccccc1OCc1cc(C(=O)N2CCc3c(Cl)cccc3C2)no1	none (no result: KCNQ2 enhance)
COc1ccc(-c2cc3nc(-c4ccccc4)cc(N4CCC5(CC4)OCCO5)n3n2)cc1	KCNQ2 block -6.5
Cc1ccc(C(=O)NCC(=O)OC(C)C(=O)Nc2ccc(N(C)C)cc2)cc1C (stereo not drawn)	none
O=S(=O)(c1ccccc1)C(/C=N\O)/C=C/c1ccccc1 (stereo not drawn)	KCNQ2 block -6.29
O=C(Nc1ccncc1)C1CCN(S(=O)(=O)c2c(Cl)cccc2Cl)CC1	none
COc1cccc(-c2cc3nc4c(c(N5CCC6(CC5)OCCO6)n3n2)CCC4)c1	KCNQ2 block -7
N#CCCN(C(=O)COC(=O)CNC(=O)c1cccs1)c1ccc(F)cc1	none (no result: KCNQ2 enhance)
CCOc1ccc(S(=O)(=O)Nc2nc3ccccc3nc2Nc2ccc(N3CCOCC3)cc2)cc1	KCNQ2 block -5.6
Cc1ccccc1CNS(=O)(=O)c1ccccc1[N+](=O)[O-]	none
O=c1c2ccccc2c(-c2ccccc2)nn1Cc1c(Cl)cccc1Cl	KCNQ2 block -5.8
CCN(Cc1ccccc1)C(=O)c1ccc(C(=O)N(CC)Cc2ccccc2)cc1	none (no result: KCNQ2 enhance)
COc1ccc(NC(=O)/C(Cl)=C(/Cl)S(=O)(=O)Cc2ccc(C)cc2)cn1	KCNQ2 enhance 5.4
Cc1ccc(-c2nc(SCC(=O)NCC3CCCO3)c(-c3ccccc3)[nH]2)cc1 (stereo not drawn)	none (no result: KCNQ2 enhance)
Cc1cccc(NC(=O)CSc2ncnc3sc(C)c(C)c23)n1	none
Cc1cc(=O)[nH]c2c1cnn2C(C)c1ccccc1 (stereo not drawn)	none (no result: KCNQ2 enhance)
CC(C(=O)NCc1ccc(Cl)cc1)n1cccc1C(=O)c1ccccc1 (stereo not drawn)	none
CN(C)C(=O)c1ccccc1Sc1ccc(Cl)cc1Cl	none (no result: KCNQ2 enhance)
Cc1ccc(CNC(=O)c2sc3nc4c(c(C(F)(F)F)c3c2N)CCC4)cc1	none (no result: KCNQ2 enhance)
CCOc1ccc(N(CC(=O)N/N=C(\C)c2cccc(NC(C)=O)c2)S(=O)(=O)c2ccccc2)cc1	none (no result: KCNQ2 enhance)
OC1c2cc(Br)ccc2N=C2CCCN21 (stereo not drawn)	KCNQ2 block -7.7
Cc1cc(C)n(-c2nc(NCCN(C)C)c3c4c(sc3n2)COC(C)(C)C4)n1	none
CC(C)(O)c1ccccc1CC[C@@H](SCC1(CC(=O)O)CC1)c1cccc(/C=C/c2ccc3ccc(Cl)cc3n2)c1	KCNQ2 block -6.4
COC(=O)N1C/C=C\C(c2ccc(OC)cc2)N(Cc2ccc(F)cc2)C(=O)C1 (stereo not drawn)	none
C=CCOC(=O)/C(=C\c1cccc2ccccc12)NC(=O)c1ccccc1	KCNQ2 block -5.8
C#CCOc1ccccc1CNC1CCN(Cc2ccccc2)CC1	none (no result: KCNQ2 enhance)
CCOc1ccc(NC(=O)c2ccco2)cc1	none
COc1ccc(Cl)cc1NC(=S)NCCc1ccc(S(N)(=O)=O)cc1	none (no result: KCNQ2 enhance)
C=C(C)COc1ccc(-c2nc(N)ncc2-c2ccc(Cl)cc2)c(O)c1	none (no result: KCNQ2 enhance)
Cc1ccc(S(=O)(=O)NCC(=O)Nc2cccc([N+](=O)[O-])c2)cc1	none
COc1ccccc1COCC(O)CNCCc1ccc(C(F)(F)F)cc1 (stereo not drawn)	none (no result: KCNQ2 enhance)
O=C(COc1ccc(Cl)cc1)NCCCNC(=O)c1ccncc1	none (no result: KCNQ2 enhance)
COc1ccc(C)cc1Nc1n[n+](-c2ccccc2)c(-c2ccc(OC)c(OC)c2OC)s1	none (no result: KCNQ2 enhance)
O=C(Nc1cccc(F)c1)c1ccc(Cn2cc([N+](=O)[O-])cn2)o1	KCNQ2 enhance 5.5
O=C(NCCc1c[nH]c2ccccc12)c1cc2sccc2n1Cc1ccccc1	KCNQ2 block -6.5
CCn1c(Sc2ccc([N+](=O)[O-])cn2)nnc1-c1ccco1	none (no result: KCNQ2 enhance)
CC(C)C1=NN(C(=O)c2ccccc2)C(O)(C(C)(C)C)C1 (stereo not drawn)	KCNQ2 enhance 7.1
O=C(NCc1ccncc1)c1ccc(NS(=O)(=O)c2ccccc2)cc1	none (no result: KCNQ2 enhance)
O=C(C1=C[C@H](c2csc3ccccc23)C[C@H](OCc2ccc(CO)cc2)O1)N1CCCCCCC1	KCNQ2 block -5.6
CCN(CC(=O)Nc1ccccc1Br)C1CCCCC1	none (no result: KCNQ2 enhance)
COc1ccc(CC(=O)NCC(=O)N/N=C/c2sccc2C)cc1	none
Cc1oc2c(c1C(=O)Nc1cccc(C(=O)O)c1)CCCC2	KCNQ2 enhance 5.57
Cc1ccc(S(=O)(=O)Cc2ccc(C(=O)N3CCN(c4cc(C)ccc4C)CC3)o2)cc1	none
COCC(C)NS(=O)(=O)c1ccc(C(=O)NC(Cc2ccccc2)c2ccccc2)cc1 (stereo not drawn)	KCNQ2 block -7.8
CCN1CCN(c2ccc(S(=O)(=O)N3CCCCC3)cc2NC(=O)c2cccc(C(F)(F)F)c2)CC1	none (no result: KCNQ2 enhance)
Cc1ccc(-c2nc3cccnc3s2)cc1NS(=O)(=O)c1ccc2c(c1)CCCC2	KCNQ2 block -6
Fc1cccc(CO/N=C/c2c(-c3ccccc3)nc3ccc(Cl)cn23)c1	KCNQ2 block -6.85
COc1ccc(/C(N)=N/OC(=O)Cc2cccs2)cc1	KCNQ2 block -7
COc1cccc(NS(=O)(=O)CC23CCC(CC2=O)C3(C)C)c1 (stereo not drawn)	none (no result: KCNQ2 enhance)
CSCCC(=O)N1CCCC(N(C)CCc2ccccc2)C1 (stereo not drawn)	none
Cc1ccc(C)c(N(C(=O)c2csnn2)C(C(=O)NC2CCCC2)c2cccnc2)c1 (stereo not drawn)	none
O=C(NNC(=O)C1C2C=CC(C2)C1C(=O)O)c1cc(Cl)ccc1O (stereo not drawn)	none
O=c1[nH]c(C2CCCN(S(=O)(=O)c3ccccc3)C2)nc2c1nnn2Cc1ccc(OC(F)(F)F)cc1 (stereo not drawn)	none
Cc1ccc2c(=O)[nH]c(Cc3ccccc3C(=O)O)nc2c1	none (no result: KCNQ2 enhance)
COc1ccc(C(=O)Nc2nc(-c3cccs3)cs2)cc1	none
Cc1cc(=O)oc2cc(OC(=O)C3CCN(C(=O)c4ccc(F)cc4)CC3)ccc12	none
Cn1c(=O)c2c(SCC(=O)N3CCCC3)nc(-c3ccccc3)nc2n(C)c1=O	none
CCN(c1ccccc1)S(=O)(=O)c1cc(C(=O)Nc2ccc(Br)cc2)ccc1F	KCNQ2 block -6.2
Cc1ccc(N2CC(NC(=O)C(=O)c3c[nH]c4ccccc34)CC2=O)cc1C (stereo not drawn)	none
CCC(=O)n1nc(NCc2ccccc2OC)nc1NCc1ccccc1OC	KCNQ2 block -7.34
CCCc1ccc(OCc2ccc(C(=O)O)o2)c(OC)c1	none
Cc1ccc(S(=O)(=O)N(CC(=O)Nc2ccccc2-c2ccccc2)c2ccc(C)cc2C)cc1	KCNQ2 block -6.05
CC(NC(=O)Cc1cccs1)C(c1cccs1)N1CCN(c2ccccc2)CC1 (stereo not drawn)	KCNQ2 enhance 8.25
Cc1c(CCOC(=O)C23CC4CC(CC(C)(C4)C2)C3)sc[n+]1CC(=O)c1ccccc1	KCNQ2 block -6.5
